L major viab: Leishmania major promastigote growth inhibition. AID 1063. inhibition, % at 10 µM. Leishmania major promastigotes, resazurin fluorescence viability. 200,000 compounds, 9% hits; in the data active = inhibition above about 50%;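 also: promastigotes grown with compound for 44 hours at 28 °C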
WT yeast gro inh: growth inhibition of WT yeast, mitochondrial fusion screen; inhibition, % at 10 µM; mitochondrial fusion phenotypic screen, WT strain; 190,000 compounds, 2.1% hits; in the data active = inhibition above about 58%; tested in S. cerevisiae
CHOP inh: inhibitors of CHOP induction in ER stress response. CHO-K1 CHOP-promoter luciferase, tunicamycin-induced, 15-18 h. inhibition, % at 10 µM. 220,000 compounds, 3.8% hits;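 active = compounds that reduced the stress-induced luciferase reporter signal by more than about 70% of percent inhibition, limit read from the data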;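 also: 0% = tunicamycin plus vehicle and 100% = wells without tunicamycin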
RAM network inh: yeast RAM network inhibition | S. cerevisiae dse1pr::URA3 reporter, 5-FOA growth OD615, 2 d; analog-sensitive cbk1-as2 kinase mutant strain | inhibition, % at 50 µM | 190,000 compounds, 1.8% hits | AID 868;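 active = inhibition above a set limit, 3 SD over mean compound inhibition, cut at about 8.4% in these data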;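 also: 0% = DMSO-only wells with no growth and 100% = 10 µM 1-NA-PP1 full growth; inhibition rescues growth on 5-FOA so higher OD means more RAM inhibition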
Starred values were filed as active, the others as inactive; / = not tested or not shown. Shown are actives, neighbours in structure and some others; about 13% of the full set was active somewhere.

SMILES	L major viab	WT yeast gro inh	CHOP inh	RAM network inh
COc1cccc(N2C(=O)C(c3ccccc3)=C(c3nc4ccccc4s3)C2NC(C)=O)c1 (stereo unspecified)	26	70*	-13	7
Cc1cccc2[nH]c(CN(C)Cc3nc(CC4CC4)no3)nc12	-6	2	1	0
CCOC(=O)c1c(C)nc2sc(C(N)=O)c(N)c2c1-c1ccccc1	34	-2	22	1
Cc1ccc(Nc2nc(=O)c3cc([N+](=O)[O-])ccc3s2)cc1	/	/	93*	/
CCCN(CCC)CCCNC(=O)c1cn(CC)c2ccc(S(=O)(=O)N3CCc4ccccc4C3)cc2c1=O	99*	-7	19	0
COc1ccc(Cl)cc1N(CC(=O)N(C)C)S(=O)(=O)c1ccc(C)c([N+](=O)[O-])c1	10	8	-5	3
CCOC(=O)c1ccc(NC(=S)N(CCCN2CCCC2)Cc2ccco2)cc1	80*	-9	32	1
CCOc1ccccc1NC(=O)CN(c1ccc(OC)cc1)S(=O)(=O)c1c(C)noc1C	31	23	/	4
Cc1c(NC(=O)C(C)Sc2nc3ccccc3c(=O)n2CCO)c(=O)n(-c2ccccc2)n1C (stereo unspecified)	-7	-29	-1	2
Cc1cccc2sc(NC(=O)c3cc(S(=O)(=O)N(C)C)ccc3N3CCCC3)nc12	52*	5	43	2
O=C(Nc1ccc(Br)c2ccccc12)c1ccc2ccccc2c1O	/	/	63	/
S=C(NC1CCCCC1)N1CCN(Cc2ccccc2Cl)CC1	8	38	6	1
O=[N+]([O-])c1ccc(CSc2nc3ccccc3o2)cc1	6	-8	84*	2
C/C(=C\c1ccccc1)CN1CCN(c2ccccc2F)CC1	-2	7	28	2
CCC1=C(OC(=O)N(CC)CC)N2C(=O)OC(=NCCOC)[C@]2(Cc2ccccc2)[C@H]2C1=CC[C@H]1C(=O)N(C)C(=O)[C@H]12	/	/	-15	/
Fc1cccc(CSc2ccc3nnc(-c4cccnc4)n3n2)c1	31	10	23	1
O=C1/C(=C/c2cccnc2)Oc2cc(OS(=O)(=O)c3ccccc3)ccc21	57*	-18	30	1
COc1ccccc1NS(=O)(=O)c1cc(NC(=O)c2ccc3c(c2)OCCO3)ccc1C	58*	44	29	5
C=CCOc1cccc(/C=N/NC(=O)CN(c2cc(Cl)ccc2OC)S(=O)(=O)c2ccc(C)c([N+](=O)[O-])c2)c1	99*	-13	33	2
Cc1ccc(N2C(=O)c3cccc4c([N+](=O)[O-])ccc(c34)C2=O)c2cccnc12	/	/	95*	/
CC12C(=O)N(c3ccccn3)C(=O)C1C1C=CC2C1 (stereo unspecified)	-1	-3	75*	0
CC(=O)N1CCc2c(sc(NC(=O)c3ccc4c(c3)OCCO4)c2C#N)C1	54*	14	/	2
COc1cc(CCCN2C(N)=NC[C@H]2Cc2ccc(O)cc2)cc(OC)c1OC	/	/	-2	/
O=C(NC(=S)Nc1ccc(N2CCN(C(=O)c3ccccc3)CC2)cc1)c1cccs1	92*	33	60	5
O=C(CSc1ccccc1C(=O)O)c1ccc([N+](=O)[O-])cc1	-6	-3	30	2
SMILES	L major viab	WT yeast gro inh	CHOP inh	RAM network inh
O=C(CCCSc1nnnn1-c1cccc2ccccc12)c1ccc(F)cc1	0	11	18	9.4*
CC1(c2ccc(OCC#N)cc2)C=C(c2ccc(OCC#N)cc2)n2nc(C(F)(F)F)nc2N1 (stereo unspecified)	97*	-1	10	6
Cc1sc2nc(CN3CCCCC3)nc(N3CCN(C(=O)c4ccco4)CC3)c2c1C	9	0	4	0
COc1ccc(Cl)cc1C(=O)NCCN(C)C	-6	-4	14	1
COCCNS(=O)(=O)c1cc(C)c(C)cc1C	-3	9	18	2
Cc1ccc(S(=O)(=O)Nc2c(C)n(C)n(-c3ccccc3)c2=O)cc1C(=O)OCC(=O)N1CCCC(C)C1 (stereo unspecified)	32	-6	14	0
CSc1nc(C)c2c(n1)N(c1cccc(C)c1)CC2	3	1	88*	0
CCn1c(-c2ccc(-c3ccccc3)cc2)c[nH]c1=S	16	-5	28	1
CC(C)(C)C(=O)n1nc(-c2ccccc2)oc1=O	-8	-25	70*	-1
Cc1c(Cl)cccc1NC(=S)N(Cc1cccs1)C1CCCC1	22	67*	0	1
COC(=O)CN1C(=S)N(c2ccc(Cl)cc2)C(=O)C1CC(=O)Nc1ccc(Cl)cc1 (stereo unspecified)	-2	21	91*	4
Cc1ccc(C(=O)c2cc(C)sc2NC(=O)CN2CCN(C(=O)c3ccco3)CC2)cc1	50*	79*	82*	3
O=C(Nc1cccc2ccccc12)c1cc2c(cc1Br)OCO2	/	/	2	/
COc1ccccc1CNCc1cccc(Oc2ccccc2)c1	22	26	7	1
ClC(Cl)(Cl)c1nc(N/N=C/c2ccncc2)c2ccccc2n1	-4	17	14	-1
COc1ccc(-c2nn(C)c(=O)c3ccccc23)cc1NC(=O)Cn1nc(-c2ccccc2)c2ccccc2c1=O	65*	6	51	1
N#CCCN(Cc1cccnc1)C(=O)Nc1ccc(Cl)c(Cl)c1	95*	11	21	3
CCC(C)[C@H](N)c1cn([C@@H](CCCCN)C(=O)N2CCNCC2)nn1 (stereo partly specified)	-4	-4	8	2
CNC(=O)c1ccc(CNC(=O)OCc2ccccc2)cc1	-4	5	0	-1
Cc1oc(-c2ccccc2F)nc1CN1CCC(C(=O)NCCC2=CCCCC2)CC1	28	98*	16	2
COc1ccc(-c2cc(C(=O)Nc3c(C)nn(Cc4ccccc4)c3C)no2)cc1	-11	-11	76*	4
N#Cc1ccc(OCC(=O)N/N=C/C2CC=CCC2)cc1 (stereo unspecified)	-6	7	5	0
Cc1ccc(CSc2nnc(-c3ccc(S(=O)(=O)N4CCCC4)cc3)o2)cc1	6	3	46	10*
OC(CNCCc1ccc(Cl)cc1)COc1ccc2ccccc2c1 (stereo unspecified)	83*	97	100*	-1
O=C(CCc1ccc(Oc2cc([N+](=O)[O-])cc([N+](=O)[O-])c2)cc1)NC1CCCC1	99*	2	6	4
CCc1nnc(N/N=C/c2c(Cl)cccc2Cl)n1N	50*	-17	-3	1
Cc1cccc(C(=O)Nc2nccs2)c1[N+](=O)[O-]	25	-4	25	3
Cc1ccc(-n2nc3c(c2NC(=O)c2ccc4c(c2)OCO4)CS(=O)C3)cc1 (stereo unspecified)	-3	-11	18	2
Cc1ccc(NCC(=O)N/N=C\c2ccc([N+](=O)[O-])o2)cc1	100*	4	-2	-1
